# Hits are enriched below; roughly 4.6% of the tested compounds scored in any of these assays.
# D1 ag: Allosteric Agonists of the Human D1 Dopamine Receptor: qHTS | HEK293 T-REx D1 cells, calcium flux, agonist mode | activation, % at 2 µM | 360,000 compounds, 1% hits | D(1A) dopamine receptor (Homo sapiens), P21728; also: 0% is about no effect
#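 Tetracycline-induced HEK293 TREx D1 cells, force-coupled to calcium signalling, were dye-loaded with a no-wash calcium kit. Compound was pin-added after a 10 s baseline. Fluorescence was read kinetically at 1 cycle/s for 180 s, with calcium rises flagged as agonism.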
# TRHR ag: qHTS for Small Molecule Agonists and Allosteric Enhancers of Human TRH Receptor: Primary Screen for Agonists; Thyrotropin-releasing hormone receptor (Homo sapiens), P34981; activation, % at 2 µM; 360,000 compounds, 0.18% hits; TRHR cells, calcium flux fluo-8, FDSS agonist mode; AID 493084, 2011; also: 0% is about no effect
# Target sequence (P34981 whole entry, looked up): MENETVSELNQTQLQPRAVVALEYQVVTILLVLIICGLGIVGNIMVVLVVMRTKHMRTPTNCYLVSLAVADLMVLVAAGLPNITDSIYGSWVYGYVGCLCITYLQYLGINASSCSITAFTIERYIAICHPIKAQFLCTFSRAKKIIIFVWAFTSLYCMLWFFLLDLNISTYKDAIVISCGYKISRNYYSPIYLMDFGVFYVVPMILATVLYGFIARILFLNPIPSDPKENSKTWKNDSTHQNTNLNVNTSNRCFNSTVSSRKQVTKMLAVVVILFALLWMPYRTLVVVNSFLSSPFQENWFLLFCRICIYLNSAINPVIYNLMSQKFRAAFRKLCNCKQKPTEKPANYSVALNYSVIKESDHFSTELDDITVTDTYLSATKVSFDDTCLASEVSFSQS
#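 In this calcium-flux screen, cells bearing human TRHR are dye-loaded with fluo-8, baselined for 10 cycles, then exposed to library compounds; positive kinetic calcium responses during the agonist phase mark hits, with TRH as control.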
# D1 potentiator: Potentiators of Human D1 Dopamine Receptor: qHTS. potentiation, % at 10 µM. HEK293 TREx D1 cells, calcium flux, dopamine EC20 potentiation. AID 504651, 2011. 360,000 compounds, 0.036% hits. D(1A) dopamine receptor (Homo sapiens), P21728; in the data active = potentiation above about 30%; also: 0% is about no effect
# TRHR enhancer: qHTS for Small Molecule Agonists and Allosteric Enhancers of Human TRH Receptor: Primary Screen for Enhancers; enhancement, % at 2 µM; AID 493056, 2011; 360,000 compounds, 0.66% hits; TRHR cells, fluo-8 calcium fluorescence, EC20 TRH enhancement; in the data active = enhancement above about 30%; also: 0% is about no effect
#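 Enhancer read-out: after compound pinning and an initial kinetic agonist-mode read, an EC20 of TRH (10 nM final) was injected and fluo-8 calcium signal (Ex 480/Em 530) followed at 1 s/cycle for 100 cycles in TRHR-expressing cells.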
# D1 antagonist: Antagonist of Human D 1 Dopamine Receptor: qHTS | HEK293 TREx D1 cells, calcium flux, dopamine EC80; stronger effect = lower value | D(1A) dopamine receptor (Homo sapiens), P21728 | AID 504652, 2011 | activity change, negative = inhibition, % at 10 µM | 360,000 compounds, 3.2% hits; in the data active = activity change below about -30%; also: % is scaled to controls: 0 for no effect and ±100 for the full control effect
#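 Inducible Hek293 Trex D1 cells (tetracycline, overnight, 30 C). Calcium dye 30–90 min RT. Antagonist mode: EC80 dopamine added after 180 s compound read.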
# The depositor's hits bear a star; nt = not tested or not shown; ! = repeats disagree. Rule as the data show it, unless noted: active = activation above about 30%; inactive = the rest.
SMILES,D1 ag,TRHR ag,D1 potentiator,TRHR enhancer,D1 antagonist
COc1ccc(C2C3C(=O)N(N(C)c4ncc(C(F)(F)F)cc4Cl)C(=O)C3ON2C)cc1 (stereo unspecified),5,0,-2,2,-31*
Nc1cc(N)nc(SCCOc2ccccc2F)n1,0,0,1,3,1
CCOC(=O)C1=C(NC(=S)NC(=O)c2ccccc2)c2ccccc2CC1C(C)C (stereo unspecified),1,1,1,-3,11
COc1ccc2nc(SCC(=O)N3CC(=O)Nc4ccccc43)c(C#N)cc2c1,32*,9,-3,-9,-30*
CC(=O)c1cccc(NC(=O)CSc2ccc(-c3ccco3)nn2)c1,1,0,-9,-1,-56*
C=CCOc1ccc(/C=N\NC(N)=S)cc1,0,-1,-5,33*,-62*
CCn1ccc2cc(S(=O)(=O)N3CCCN(C(=O)Nc4ccc(C)c(F)c4)CC3)ccc21,2,0,-3,-9,-31*
O=C(N/C(=C\c1cn(-c2ccccc2)nc1-c1ccc(Cl)cc1)C(=O)N1CCOCC1)c1ccccc1,1,-1,1,5,12
COc1ccc(C2N(c3ccc(Cl)cc3)C(=O)C3CCCN32)cc1 (stereo unspecified),3,-1,0,5,-38*
CCCn1cnc2c(sc3nc4c(cc32)CSC(C)(C)C4)c1=O,3,0,-4,3,-41*
COc1ccccc1CCn1cc(C#N)c(=O)[nH]c1=O,2,0,-1,8,4
CC(C)(C)NS(=O)(=O)c1ccc(OCC(=O)Nc2ccc3c(c2)OCCO3)cc1,4,0,-7,-1,-30*
O=C1CSC(c2ccccn2)N1c1ccc(Cl)c(Cl)c1 (stereo unspecified),10,-1,-4,7,6
CC1(C)CC(NC(=O)c2sc3cc(Cl)ccc3c2Cl)CC(C)(C)N1,8,1,-10,9,-37*
CC/C(=N\NC(=O)c1ccncc1)C12CC3CC(CC(C3)C1)C2,1,0,4,-8,-4
COC(=O)C1=C(C)N(Cc2ccccc2)C(=S)N[C@H]1c1ccccc1,3,2,-6,-1,3
CCOc1ccc(C(=O)Nc2ccc(NC(=O)c3ccccc3)cc2)cc1Br,-1,1,-6,-6,-25
O=C(Cc1cccc2ccccc12)Nc1c(F)cccc1F,1,-2,-5,4,-36*
CC(C)(C)c1ccc(-n2ncc3c2CCCC3NC(=O)CN2CCOC2=O)cc1 (stereo unspecified),7,0,-7,-6,-42*
C#CCOCCOCCOCCNc1nc(N2CCN(C(=O)[C@H]([C@@H](C)CC)n3cc([C@@H](N)CO)nn3)CC2)nc(N2CCN(C(=O)[C@H]([C@@H](C)CC)n3cc([C@@H](N)Cc4ccc(O)cc4)nn3)CC2)n1,2,0,-1,2,-22
COc1ccc(NC(=O)COC(=O)CNC(=O)c2cccs2)cc1Cl,0,0,nt,2,-34*
Cc1cc2cc(CN(Cc3cccs3)C(c3nnnn3C(C)(C)C)C(C)C)c3nnnn3c2cc1C (stereo unspecified),1,2,-6,5,-5
O=C(Cn1c(=O)oc2cc(S(=O)(=O)N3CCCC3)ccc21)Nc1cccc(C(F)(F)F)c1,11,-1,-3,-3,-39*
CCc1ccccc1NC(=O)Cn1c2ncccc2c(=O)n1-c1ccccc1,5,-1,-8,25,-45*
O=C(CN1CCCCCCC1)N/N=C/c1ccccc1F,-1,-1,-5,4,-39*
SMILES,D1 ag,TRHR ag,D1 potentiator,TRHR enhancer,D1 antagonist
CCOC(=O)SC1=N/C(=C\c2ccc(N(C)C)cc2)C(=O)S1,33*,11,-3,3,-8
CN(C)CCCN(C(=O)CCc1ccccc1)c1nc2ccc(F)cc2s1,32*,4,-7,0,-6
C/C(Cn1cnc([N+](=O)[O-])n1)=N\NC(=O)c1ccccc1,3,0,1,-3,-13
Cc1ccc(-c2oc3ccccc3c(=O)c2OCC(=O)O)cc1,3,2,6,2,8
CCOC(=O)N1CCN(c2ccc(S(=O)(=O)N3CCC(C)CC3)cc2[N+](=O)[O-])CC1,5,0,-3,-3,-26
CC(=O)Nc1cc(C(=O)NCc2ccc(F)cc2)ccc1S(=O)(=O)c1ccc(C)cc1,-4,-1,1,1,-67*
O=C(CCN1C(=O)C2C3CCC(C3)C2C1=O)OCC(=O)c1ccc(Br)cc1 (stereo unspecified),11,0,-2,-9,-31*
COC(=O)c1cc(=O)n(CCc2ccc(OC)cc2)c(=Nc2ccc(F)c(Cl)c2)s1,7,-1,-8,3,-60*
COc1ccc(NC(=S)N2CCN(C(=O)c3ccco3)CC2)c(OC)c1,2,1,-7,-3,-68*
Cc1ccc2nc(-c3ccc(NC(=S)NC4CC(C)(C)NC(C)(C)C4)cc3)sc2c1,41*,0,-3,1,-3
NC(=O)COC(=O)CN1C(=O)C2CCCCC2C1=O (stereo unspecified),0,1,3,-1,7
C[C@@H](C(=O)NCc1ccccc1)[C@@H]1C[C@@]1(C)[C@@H](NC(=O)OCc1ccccc1)c1ccccc1,13,-1,2,4,0
COc1cccc2c1cc1c(=O)n(CC(=O)N3CCN(c4ccc(Cl)cc4)CC3)nc(C)n12,0,-1,-3,2,4
O=C(NCCN1CCN(c2cccc(Cl)c2)CC1)C1COc2ccccc2C1 (stereo unspecified),8,0,-5,23,-86*
CN1CCc2cccc3c2[C@H]1Cc1ccc(O)c(O)c1-3,43*!,3,-7,-7,-90*
Oc1ccccc1C1C=C(c2ccc3c(c2)OCO3)NC(c2c(F)cccc2Cl)N1 (stereo unspecified),12,1,2,4,32
O=[N+]([O-])c1ccc(Nc2nc(NCCO)nc(N3CCCC3)n2)cc1,0,0,3,0,-18
COC(=O)Cn1c2nc3ccccc3nc2c2cccc(C)c21,0,0,-9,2,17
O=C(c1ccccc1)c1ccc(OCC(O)CNCc2ccc(Cl)cc2)cc1 (stereo unspecified),75*,-1,5,13,-2
CC(C)(C)c1ccc(NC(=O)C2=CC=CN3CCS(=O)(=O)N=C23)cc1,3,0,0,6,-8
O=C(Nc1ccc2c(c1)CCCN2C(=O)c1cccs1)c1ccccc1,2,-1,-5,-5,-28

# Screening results (PubChem)
